Reference: PubChem BioAssay
Records with an inconclusive call do not appear. Activity calls are given as the source filed them.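 Rule for the calls, unless noted: active = normalized viability below 100% at a tested concentration; inactive = the rest.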

How the values were obtained:
[1] = viability loss in pontine glioma line – cell-based, SU-DIPG-XVII, MIPE5.0, CellTiter-Glo, qHTS, dose response (AID 1347060; cut-off not given, nearly all actives have AC50 up to about 26 µM;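 note: cells exposed to compound for 48 hours before viability readout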); conditions: CellTiter-Glo ATP luminescence
[2] = viability loss in pontine glioma line – cell-based, SU-DIPG-XIII, MIPE4.0, CellTiter-Glo, qHTS, dose response (AID 1347061; cut-off not given, nearly all actives have AC50 up to about 37 µM;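 note: cells exposed to compound for 48 hours before readout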); conditions: CellTiter-Glo ATP luminescence
[3] = viability loss in pontine glioma line – cell-based, SU-DIPG-IV, MIPE4.0, CellTiter-Glo, qHTS, dose response (AID 1347063; cut-off not given, nearly all actives have AC50 up to about 30 µM;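 note: compound exposure lasted 48 hours before the viability readout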); conditions: CellTiter-Glo ATP luminescence
[4] = viability loss in pontine glioma line – cell-based, SU-DIPG-XXV, MIPE5.0, CellTiter-Glo, qHTS, dose response (AID 1347065; cut-off not given, nearly all actives have AC50 up to about 26 µM;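 note: cells exposed to compound for 48 hours before ATP readout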); conditions: CellTiter-Glo ATP luminescence
[5] = JHH-DIPG-1 glioma cell viability, MIPE5.0 library, CellTiter-Glo luminescence, qHTS (AID 1347067; cut-off not given, nearly all actives have AC50 up to about 26 µM;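 note: cells exposed to compound for 48 hours before readout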); conditions: JHH-DIPG-1 glioma viability, CellTiter-Glo ATP luminescence
[6] = viability loss with induced miR-34 in A549 – imaging, A549 dox-inducible miR-34, nuclei and caspase counts, primary screen (AID 1347080;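 active = compounds whose cell count with miR-34 switched on is under 0.7 times the count with it off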); conditions: A549 miR-34 inducible, Hoechst nuclei count, 48 h
[7] = compounds altering HSF1 focus formation in cells – imaging, Selleck Cancer Library (AID 1347162; in the data active = plate-normalised HSF1 focus index below about 0.46); conditions: human cells, HSF1 nuclear foci imaging, at 10 µM; SSMD: measured here: HSF1 foci SSMD mean; cell count: measured here: cell number; plate-normalised HSF1 focus index: stronger effect = lower value
[8] = MELAS cybrid and Rieske KO viability enhancers – cell-based, MELAS cybrids, Rieske KO mouse fibroblasts, CellTiter-Glo, primary screen (AID 1508586;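 active = mean z-score across replicates of 1.96 or higher in either the MELAS or the Rieske mutant cell line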;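 note: z relative to plate mean and SD of compound and empty wells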); conditions: low glucose
[9] = drug combination growth inhibition, ovarian cancer – cell-based, oncology-focused library, rucaparib conditional, profiling panel (AID 1508598); conditions: patient-derived ovarian cancer cells, CellTiter-Glo viability, 144 h, stronger effect = lower value

Cc1cn(-c2cc(NC(=O)c3ccc(C)c(Nc4nccc(-c5cccnc5)n4)c3)cc(C(F)(F)F)c2)cn1
0.723: SSMD [7]
active: AC50 [1] 10.5 µM | AC50 [3] 8.33 µM | AC50 [4] 10.5 µM | AC50 [5] 11.8 µM | z-score ([8]; MELAS cybrid survival, CellTiter-Glo 48 h, stronger effect = higher value) 3.41 | viability ([9]; at 0.00488 µM, OCI-P5x cells, without rucaparib) 98.8% | viability ([9]; at 0.0195 µM, OCI-P5x cells, without rucaparib) 91.4% | viability ([9]; at 0.0781 µM, OCI-P5x cells, with rucaparib 20 µM, 100% = cells with rucaparib alone) 98.7% | viability ([9]; at 1.25 µM, OCI-P5x cells, with rucaparib 20 µM, 100% = cells with rucaparib alone) 97.7% | viability ([9]; at 1.25 µM, OCI-P5x cells, without rucaparib) 91.7% | viability ([9]; at 5 µM, OCI-P5x cells, with rucaparib 20 µM, 100% = cells with rucaparib alone) 68% | viability ([9]; at 5 µM, OCI-P5x cells, without rucaparib) 30.3%
7680: cell count [7]
-0.657: z-score ([8]; Rieske KO mouse fibroblast survival, CellTiter-Glo 72 h)
1260: cell count ([6]; measured here: total cells with miR-34 induction, stronger effect = lower value)
0.941: fold change ([6]; measured here: relative caspase fold change +Dox/-Dox)
inactive: outcome [2] | fold change ([6]; stronger effect = lower value, cell number ratio, induced over uninduced) 0.874 | plate-normalised HSF1 focus index [7] 1.05 | viability ([9]; at 0.000305 µM, OCI-C5x cells, with rucaparib 10 µM, 100% = cells with rucaparib alone) 106% | viability ([9]; at 0.000305 µM, OCI-C5x cells, without rucaparib) 116% | viability ([9]; at 0.000305 µM, OCI-P5x cells, with rucaparib 20 µM, 100% = cells with rucaparib alone) 103% | viability ([9]; at 0.000305 µM, OCI-P5x cells, without rucaparib) 105% | viability ([9]; at 0.00122 µM, OCI-C5x cells, with rucaparib 10 µM, 100% = cells with rucaparib alone) 108% | viability ([9]; at 0.00122 µM, OCI-C5x cells, without rucaparib) 117% | viability ([9]; at 0.00122 µM, OCI-P5x cells, with rucaparib 20 µM, 100% = cells with rucaparib alone) 100% | viability ([9]; at 0.00122 µM, OCI-P5x cells, without rucaparib) 101% | viability ([9]; at 0.00488 µM, OCI-C5x cells, with rucaparib 10 µM, 100% = cells with rucaparib alone) 109% | viability ([9]; at 0.00488 µM, OCI-C5x cells, without rucaparib) 116% | viability ([9]; at 0.00488 µM, OCI-P5x cells, with rucaparib 20 µM, 100% = cells with rucaparib alone) 103% | viability ([9]; at 0.0195 µM, OCI-C5x cells, with rucaparib 10 µM, 100% = cells with rucaparib alone) 105% | viability ([9]; at 0.0195 µM, OCI-C5x cells, without rucaparib) 127% | viability ([9]; at 0.0195 µM, OCI-P5x cells, with rucaparib 20 µM, 100% = cells with rucaparib alone) 102% | viability ([9]; at 0.0781 µM, OCI-C5x cells, with rucaparib 10 µM, 100% = cells with rucaparib alone) 117% | viability ([9]; at 0.0781 µM, OCI-C5x cells, without rucaparib) 116% | viability ([9]; at 0.0781 µM, OCI-P5x cells, without rucaparib) 104% | viability ([9]; at 0.313 µM, OCI-C5x cells, with rucaparib 10 µM, 100% = cells with rucaparib alone) 107% | viability ([9]; at 0.313 µM, OCI-C5x cells, without rucaparib) 118% | viability ([9]; at 0.313 µM, OCI-P5x cells, with rucaparib 20 µM, 100% = cells with rucaparib alone) 116% | viability ([9]; at 0.313 µM, OCI-P5x cells, without rucaparib) 103% | viability ([9]; at 1.25 µM, OCI-C5x cells, with rucaparib 10 µM, 100% = cells with rucaparib alone) 127% | viability ([9]; at 1.25 µM, OCI-C5x cells, without rucaparib) 117% | viability ([9]; at 5 µM, OCI-C5x cells, with rucaparib 10 µM, 100% = cells with rucaparib alone) 139% | viability ([9]; at 5 µM, OCI-C5x cells, without rucaparib) 116%
1440: cell count ([6]; measured here: total cells without miR-34 induction)
